Assay results from the supplement of paper PMC12632987.
The full ranking holds about 2,300 sequences; the median of “median log2 fold change of GCK-ALFA target abundance (FLAG IP / Myc IP barcode read proportion)” is about 0.095, and the lowest 2% start at about -0.47. What follows is part of a selection rich in the lowest values, with near analogues and random picks from the rest.

B1: LC3A_28_1195 (protein)
chain: SLAEETIKKIREQAKKALEEGDGAVIEVNISKELSDEGIDKILETIKEEAAKLADLESVSIIINVESGVSQENIDKIADTGEEIEEKYPNVTVIIALDED
B2: LC3A_28_898 (protein)
chain: MSALESAEAALAAVRAAVAAGDQAPLVLEVKAPSTEEDTEKLIELLEEIAREASQLTGVTIVIDIDESVSEENQQKLIDKAEELEKKYPNVTVIIALPES
B3: LC3A_28_683 (protein)
chain: SETDESIEKALKKAKEALEKGKPEVIEIKVSGDTTEEELEKILEALEEIAEIANKVPGSAIIIDIDADLPQEFRDKLIDKAEELEEKYPNVTIIFALEER
B4: LC3A_free_0_2122 (protein)
chain: KKTVVEVVVILDESTSKETAEEIYEKLKEKAEELAKEAGAEVESSLSEVDGSYIITIKITLPTDDIDKALELEDKLVETAEEIAKEAGVEATIYSSVYLE
B5: LC3A_3_1412 (protein)
chain: LEERREALLAELRAAGWSEETLAAVEELLEALLARGAEEEAERALELLRAARDLPSERLLEVVEEALRALREEGLSPEEVIALLEELLRVARAEQEIEEL
B6: LC3A_28_1281 (protein)
chain: SEIEEEIERAIKEAKEAKEKGEPAVIEIEVPGDATEEEIEKVIKGLEEIAEILKDIPNQAIVINVDSGVKEEHIDKLVDKAEEIEEKYPNVTVIIALDED
B7: LC3A_3_1385 (protein)
chain: MEEEMEKTLERLREAGHSEETIEAARKALEALIEKGYENSAKTFIELLDELIHLPDELLLELFEDVLELIETEDIDEETLTEKIKEIASVYKNESEIEEL
B8: LC3A_free_26_2139 (protein)
chain: EKFVDIYLIDEAIDALEKAKELAKKIEGIGEKLVKLLEEALKLIEKETLESLEKAIKILKEIKELIEKDKTIDEETKKELLELVTKALEKVEEVVKIMKE
B9: LC3A_3_1411 (protein)
chain: LEERLAATEALLREAGHSEETLAAFRRLVELLLERGAEEEAERVLELVAEAKDISSEDLLAVLEEVIRALEEEGASPEEAVERLEELLRIARAEQEIEEL
B10: LC3A_147_452 (protein)
chain: ATYVITVDVLLRNDPELAERIEEEIKKIGEENGAEVEVEREEIQETPTTTEYFLRVTLKTTDEEKALKALQEVSELLDRTAEEHPESFLGAMISFEKIED
B11: LC3A_28_844 (protein)
chain: SKTEKDIKEALERAKRAAEEGKSEVITIKVYKGDTEEEINKIIETLEEIAEILKDLPNQAILIDFEEKIDEEHQNKIIDKAEEIEKKYPNITVIIALPEE
B12: LC3A_28_846 (protein)
chain: SKTEEDIEKALKEAKEAAKKGEPAVIELKVYKGDTEEEIEKIIEALEEIAEILKDLPNQAILINFEEVIDEEHQNKILDKAEEIEKKYPNVTVIIALPEE
B13: LC3A_28_842 (protein)
chain: SKTEENIKKALAEAKEAAEKGESKVITLKVYKGDTEEEIDKIIETLEEIAEILKDLPNQAIIIEFEEPIDPEHQDKIIDKAEEIEKKYPNITVIIALPEE
B14: LC3A_132_311 (protein)
chain: SEEKYKEIKEELEKKLKEAEKNIKDKEKVEKLLEEIRKLLEEAEEELSPEQVAELYDEVADRLWKLSQKALEAGQEDVALELDAAAIEAASRSLEAEKLI
B15: LC3A_free_46_2418 (protein)
chain: YRGIVEADLLGLTEEQVEEVIERVKEKAKRLEEEYGVKVEVEVEVEKNEDGTYFLRIKVTIEGEDREKVEKAANEVVDLLEKLADEYGAAMIISIEFEEL
B16: LC3A_147_515 (protein)
chain: MYEVDIDILVKREGEEEVLEELEEILEELREEGYEVEVLEKRIEREGDEVFIYVKVLIRAPTPEEAEKAVNRLISRLEELEEKHKDLILGSLISVEKIEP
B17: LC3A_147_484 (protein)
chain: MRVYVDVLVDDEETAEELVRLMEATVEELRAQGIRVELRVEIEEVEPGVYFVEIEVEIEAETEEEEQAAAQRVIDALEAFDEANKDRVLGTLISVEREER
B18: LC3A_132_312 (protein)
chain: MEEKYAEIKARLDALLDEAAANIKDKAKVQALLKEIKALLEEAEKELTPEQVAELYDYVADRLDALSQQALAAGQEDVALDLDAASIEAASRSLEAEKKI
B19: LC3A_free_8_2551 (protein)
chain: NSQEFAEKVSEIIDEAEEKVKKILTENGVDREKRLLLELLFGEIIIEVISLRDKSKEEIAKAAKEGLEEVKEEAESLDEETKAKVNAVIDEAEAKIEALL
B20: LC3A_28_1011 (protein)
chain: MSLIEKTKEEAKKAIEEAKKGEDAFLEVEITEEATEEEVKEVLEIIEETAEEISKIENVKLYIVVDFDGDQEKLDLITDGLEEIEEKYPNVSSIIAYDEK
B21: LC3A_28_1012 (protein)
chain: MSLIEATKKEAKAAIEEAKKGEDAFLEVTITEEATEEEVKEVLKIIEETAEEISKIPNVKLYVVIDFDGSQEKLDIITDRMEEIEKKYPNVSVVIAYDEK
B22: LC3A_28_1155 (protein)
chain: SAEVEEAKKLIDEDAERDKDEEEVYLEVKITSSVTVEEAREIMDHVEEVVEKLKDKKKIYVVVTFEEPVSQEVLDEVLRRAEEIEEKFPNVDVIIALPED
B23: LC3A_28_1154 (protein)
chain: SANVEAAKKQIDEDAEKDKDEEEVYLNVTITSEDTVEEAKEIMEHVEEVVEKLKDKKKIYVVITFEEPVSQEVLDTVLEKAEEIEKKFPNVSVIIALPED
B24: LC3A_28_1147 (protein)
chain: SAEVEAAKKQIDEDAEKDKNEEEVYLNVTITSSMTKEEVEEIMDHVEEVVEKLKDKKKIYVVVTFTEPVSQEVLDTALEKGDEIEKKFPKVDVIVALPEY
B25: LC3A_free_8_2523 (protein)
chain: ASQAFADAAVKILDELEEKLVKLLKEKGASRLDILEAELLVGSIIAEVISLVDESIEAILKSIKEGLEELVEELEEHKEEVTKLANEALKKIEEKAKELK
B26: LC3A_3_1539 (protein)
chain: LEEEIEAALALLREAGASEETLAAFREAAEALLERGYEEALRELIRETRELIDAPSELLLAFFEEVLALVRTSDLSEEELIAEIRRIARTTRNEAEIEEL
B27: LC3A_62_2043 (protein)
chain: MYLATVDVDILAKDEEAAEKIYEEIKKKLEELKKKDPNIKYEVKLDKENKYVSVTVTYEAETLEEAEKKAQEIEDELDEILEKNEDLIKAALISREITKL
B28: LC3A_28_882 (protein)
chain: SKALESAEKALEEVKKAVEAGDKEPLVLEVEAPSDEENTEKFLKLLEELAKEASKLPGVTIIVNIDSSVSQELRDKIIDKAEELEKKYPNVTIIIALPED
B29: LC3A_147_504 (protein)
chain: VKLEVYIDIITKNATEEVKEFVKEIEKELKEKGFEVKVKIKIEKLDEDTDYIEIEIEIKAETEEKAKEAANYIIDKFEEFEEKNKDKILGSLISVEIEKE

Biological target: MAP1LC3A, Q9H492
Assay: median log2 fold change of GCK-ALFA target abundance (FLAG IP / Myc IP barcode read proportion) (log2 ratio); each designed protein is fused to an ALFA-tag nanobody in HEK293 cells to bring the named protein to FLAG-tagged glucokinase (GCK); Myc marks an untargeted standard; higher = target protein stabilised (more abundant)
Settings: target protein: 3xFLAG-MCP-GCK-ALFA reporter; HEK293 landing pad (RPLP)
How it was run: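 Binders fused to an ALFA nanobody were recombined as a library into HEK293 landing-pad cells, which were induced with 2 μg mL^−1 doxycycline and then transfected to express a FLAG-tagged target and a Myc-tagged standard. After 48 h, circular RNA barcodes recovered by anti-FLAG and anti-Myc immunoprecipitation of lysates were reverse transcribed, amplified and sequenced. Each binder's target abundance is the median log2 ratio of FLAG to Myc barcode read proportions, from barcodes present at ≥10^−7 in both replicates, binders carrying ≥3 barcodes per replicate, a 10^−6 pseudocount and pooled replicates.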

B1 and B2 are within 0.2 log units of each other in “median log2 fold change” value: 0.229 for the first, 0.201 for the second.

First: B3
Second: B4
The “median log2 fold change” value of the first is lower: -0.521 for the first, -0.221 for the second.

Going from B5 to B6, the “median log2 fold change” value falls from 0.243 to -0.286.

B7 and B8 are within 0.2 log units of each other in “median log2 fold change” value: 0.082 for the first, 0.132 for the second.

Going from B9 to B10, the “median log2 fold change” value falls from 0.212 to -0.0647.

B11 and B12 are within 0.2 log units of each other in “median log2 fold change” value: -0.471 for the first, -0.293 for the second.

First: B13
Second: B14
The “median log2 fold change” value of the first is lower: -0.297 for the first, 0.256 for the second.

Compared with B15, B16 is lower in “median log2 fold change” value: 0.196 for the first, -0.205 for the second.

First: B17
Second: B18
The “median log2 fold change” value of the first is lower: -0.559 for the first, 0.361 for the second.

B19 and B20 are within 0.2 log units of each other in “median log2 fold change” value: -0.172 for the first, -0.21 for the second.

B21 and B22 are within 0.2 log units of each other in “median log2 fold change” value: -0.527 for the first, -0.446 for the second.

Going from B23 to B24, the “median log2 fold change” value falls from -0.142 to -0.475.

Compared with B25, B26 is higher in “median log2 fold change” value: -0.0394 for the first, 0.318 for the second.

First: B27
Second: B28
The “median log2 fold change” value of the first is higher: 0.16 for the first, -0.094 for the second.

With B29 the “median log2 fold change” value was -0.32.
